Where a chain is given by its changes, count along the chain named. Over roughly 24,000 sequences, “enrichment r” has its median near 0.99; the highest 2% begin near 3.7. Shown is part of a subset that was picked to be rich in the highest values.

We go through 14 molecules from paper PMC12136788.

B1: chr3:133545784:133545785:-_ENSG00000154917_ENST00000285208|hu_mus|motif|central (ssRNA)
RNA: GGGAGUUCUACAGUCCGACGAUCGAGGAUGUGAGUGUGUGUAUGUGUGCGCGCGAAGGGUGUAUACACAAGUCUAUCUCGGUGUAUAAUUAUGUACACACAUAUAAAAACUAAACACGUGACGUUUCGAUUAUGCUCGUACAUCAACAGAGGAUUGAGCAUCA
B2: chr1:39494564:39494565:+_ENSG00000168653_ENST00000372967|hu_hu|motif|central (ssRNA)
RNA: GGGAGUUCUACAGUCCGACGAUCACCUGCACGUCUCAUCGUUUUCUGCCGAAGCAAACACUCUACGAAAUCAUCAUAUUCGGUCUUGCACUCUUUCUCUGCCCGAGUAUAACCGAUUCCAUGUGCACAUUCUAUCCAUUCUUUCAACAGAGGAUUGAGCAUCA
B3: 121693014_121693134_369_3pUTR_ENSMUSG00000060227_ENSMUST00000078752|mouse|control|control (ssRNA)
RNA: GGGAGUUCUACAGUCCGACGAUCUUCUCCAAGCGCCCGCGGGCCACCUCGGUGCGCUGGACCUGGCCCUGCAGCUCGGCCACCUCCUCCUGAAGCAGAACGUGGCGGGAGGAGAUGCUCCAGUAGUUGAAGGCAAGGACGACGCAACAGAGGAUUGAGCAUCA
B4: chr19:47610742:47610743:-_ENSMUSG00000042694_ENSMUST00000049369|mus_hu|FALSE|FALSE (ssRNA)
RNA: GGGAGUUCUACAGUCCGACGAUCUGGCACCUGGCGGGACUCCUUCAUGUCCAGGAUAUCCCUGAUGUAGAGUUUUGCAAAGGCUAGAAACACAGGAUCCAAACCCCACAAGAGGGAAGGGGUCUCCUCUUCACACCGGCUGGACAACAGAGGAUUGAGCAUCA
B5: chr16:94646735:94646736:+_ENSMUSG00000040785_ENSMUST00000117648|mus_mus|motif|central (ssRNA)
RNA: GGGAGUUCUACAGUCCGACGAUCUGUUUUUAACUUUUUCCAGCAGUUCAUAUGAAAUUCUACCUUACAGUAUUGGCAACAGCGGAUUCGUAUAAAACCCUUAAAGUCUGGAUCAGUUAAGUAAAUCUGAAUUUUAGAAUAUCCCAACAGAGGAUUGAGCAUCA
B6: chr6:145182920:145182921:-_ENSMUSG00000030265_ENSMUST00000032399|mus_hu|motif|central (ssRNA)
RNA: GGGAGUUCUACAGUCCGACGAUCCUCCUCUUGACCUGCUGUGUCGAGAAUAUCCAAGAGACAGGUUUCUCCAUCAAUUACGGCUUGCUUCCUGUAGGAAUCCUCUAUUGUUGGAUCAUAUUCGUCCACAAAAUGAUUCUGAAUCAACAGAGGAUUGAGCAUCA
B7: chr7:75932113:75932114:+_ENSG00000106211_ENST00000248553|hu_mus|FALSE|FALSE (ssRNA)
RNA: GGGAGUUCUACAGUCCGACGAUCCUGCGACCACUCAUCGGGCAACCGGGGCACCCCGAAAGCUUGAUCGAAGAGGCGGCUGUGUGCAGGGUACCAGUCCCGGAAUGGUUCCCAGCUCGGGCUCCGCAGCAGCGAGAAGGGCACCAACAGAGGAUUGAGCAUCA
B8: chr16:45382771:45382772:-_ENSMUSG00000022661_ENSMUST00000163230|mus_mus|mus_mus_mus_hu_True|18_28 (ssRNA)
RNA: GGGAGUUCUACAGUCCGACGAUCCUGGGUCAUGUUAUAAGACAAAUGGACAGGGAGGGCAUGCUUCUCAAAAAAUGUGAGCUAUUGUCUAAGACUAACAAUAUUUACUAAGUGCUAUAAAAAUAAGAAAUGAAUAAGUUAAGACAACAGAGGAUUGAGCAUCA
B9: chr16:45382771:45382772:-_ENSMUSG00000022661_ENSMUST00000163230|mus_mus|mus_mus_mus_hu_True|28_78 (ssRNA)
RNA: B8 RNA with G57A, C66U, U117A, A121U, U123A, A124G, A125U, G126U
B10: chr16:45382771:45382772:-_ENSMUSG00000022661_ENSMUST00000163230|mus_mus|mus_mus_mus_hu_True|28_68 (ssRNA)
RNA: B8 RNA with C68G, A69U, A73G, U117A, A121U, U123A, A124G, A125U, G126U
B11: chr16:45382771:45382772:-_ENSMUSG00000022661_ENSMUST00000163230|mus_mus|mus_mus_mus_hu_True|28_88 (ssRNA)
RNA: B8 RNA with C50U, U117A, A121U, U123A, A124G, A125U, G126U
B12: chr1:225611761:225611762:-_ENSG00000143815_ENST00000272163|hu_mus|hu_hu_hu_mus_True|78_108 (ssRNA)
RNA: GGGAGUUCUACAGUCCGACGAUCCCAGGCCAUCGACCUCUGACCACUUCACCCUCAGCAAAUUUCCUACUUGGCAUUUUCUAAAAUUAGUCUGGCCGCGCUCCGGCGGGAACUCCAGCCACUCCAGGACAGUCACCAGCAGCCCAACAGAGGAUUGAGCAUCA
B13: 71781198_71781318_2220_CDS_ENSMUSG00000008305_ENSMUST00000030095|mouse|control|control (ssRNA)
RNA: GGGAGUUCUACAGUCCGACGAUCCACGCAGCUCUCGUGGAGGUGCAGCUGGUACUUGUCAGGCUUGUUCACAUGCAGAACUUCCACGUUGCUGCUUUCCAUGCCCACAGCAAGCCACUCCCCAGUUGGGCAAUAUCCCAAAGACAACAGAGGAUUGAGCAUCA
B14: chr3:57561382:57561383:-_ENSG00000168374_ENST00000303436|hu_hu|FALSE|FALSE (ssRNA)
RNA: GGGAGUUCUACAGUCCGACGAUCUAGCAGCACUGCAUCUCUCAAUUCAUCUACCAGAAGCAUUUUCUGCAGCUCAUCUGCUACUUCCUGAAUUCUUUCACGAUCGUUGCUAUCUACCACAAAAAUAAGACCCUGGGUAUUCUGCAACAGAGGAUUGAGCAUCA

This assay has as its target T1, UNK ZnF1-3 (human, UniProt Q9C0B0 31-174).
T1 sequence: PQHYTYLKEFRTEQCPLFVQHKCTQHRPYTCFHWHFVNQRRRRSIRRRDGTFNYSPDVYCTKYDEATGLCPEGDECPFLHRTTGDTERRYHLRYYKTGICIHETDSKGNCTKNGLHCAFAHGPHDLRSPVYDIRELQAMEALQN
The experiment in a line: nsRBNS (natural sequence RNA bind-n-seq); RBNS binding buffer (assumed for nsRBNS): 25 mM Tris pH 7.5, 150 mM KCl, 3 mM MgCl2, 0.01% Triton X-100, 500 ug/ml BSA, 20 U/ml SUPERase-In, 4 C; UNK is unkempt and MSI1 is Musashi-1; names of the RNAs are library labels; protein concentration not given here; high values mean tight binding.
B1 showed a binding signal of 1.66 enrichment R.

B2 gave a binding signal of 0.521 enrichment R.

In turn, B3 displayed a binding signal of 0.777 enrichment R.

With B4, the binding signal worked out at 0.707 enrichment R.

For B5, the binding signal was determined as 1.03 enrichment R.

With B6, the binding signal turned out to be 0.665 enrichment R.

Consider B7, for which the binding signal came out at 1.04 enrichment R.

B8 had a binding signal of 9.98 enrichment R.

B9: the binding signal was found to be 12.8 enrichment R.

The molecule B10 yielded a binding signal of 6.96 enrichment R.

As for B11, the binding signal is 5.11 enrichment R.

Consider B12, for which the binding signal was determined as 1.33 enrichment R.

B13 displayed a binding signal of 0.78 enrichment R.

As for B14, the binding signal worked out at 0.947 enrichment R.
